Data: PubChem BioAssay AID1159580 (chemical genetic matrix, 2015)
Among all 5,500 compounds or so, about 2,000 (36%) were called active. Another 18% or so got no clear call; they are omitted. Cut-off read from the data, not from the text of the source: active = normalized growth mostly below about 0.91 (no sharp cut-off); inconclusive = no clear call, values can overlap the other calls; inactive = mostly above about 0.92. Some of the results follow.

Test: chemical genetic growth profiling, strain panel (AID 1159580);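 note: tested at 20 µM; growth read once vehicle control cultures reached saturation at 30 °C; 1 = growth at the plate median or of vehicle wells; lower values mean less growth of the strain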
Conditions: growth OD

Measured: normalized growth

CCCC(=O)Nc1ccc(OCC(O)CNC(C)C)c(C(C)=O)c1 (configuration not stated)
inactive: S. cerevisiae deletion strains, locus YJR075W, strain HOC1, hits give low values 1.03 | S. cerevisiae deletion strains, locus YKL009W, strain mrt4, hits give low values 1.02 | S. cerevisiae deletion strains, locus YKL068W, hits give low values 1.02 | S. cerevisiae deletion strains, locus YKL085W, strain MDH1 (second series), hits give low values 1.01 | S. cerevisiae deletion strains, locus YKL085W, strain MDH1, hits give low values 1.01 | S. cerevisiae deletion strains, locus YKL160W, strain elf1, hits give low values 1.02 | S. cerevisiae deletion strains, locus YKL190W, strain CNB1, hits give low values 1.01 | S. cerevisiae deletion strains, locus YKR001C, strain vps1, hits give low values 1.04 | S. cerevisiae deletion strains, locus YKR026C, strain gcn3, hits give low values 1.01 | S. cerevisiae deletion strains, locus YKR091W, strain srl3, hits give low values 1 | S. cerevisiae deletion strains, locus YLL001W, strain dnm1, hits give low values 1.02 | S. cerevisiae deletion strains, locus YLL026W, hits give low values 1.01 | S. cerevisiae deletion strains, locus YLL041C, strain sdh2, hits give low values 1.01 | S. cerevisiae deletion strains, locus YLR027C, strain aat2, hits give low values 1.01 | S. cerevisiae deletion strains, locus YLR039C, strain RIC1, hits give low values 1.06 | S. cerevisiae deletion strains, locus YLR058C, strain SHM2, hits give low values 1.01 | S. cerevisiae deletion strains, locus YLR102C, strain apc9, hits give low values 1.01 | S. cerevisiae deletion strains, locus YLR113W, strain HOG1, hits give low values 0.999 | S. cerevisiae deletion strains, locus YLR221C, strain rsa3, hits give low values 1.01 | S. cerevisiae deletion strains, locus YLR258W, strain gsy2, hits give low values 1.02 | S. cerevisiae deletion strains, locus YLR262C, strain YPT6 (second series), hits give low values 1.02 | S. cerevisiae deletion strains, locus YLR262C, strain YPT6, hits give low values 1.02 | S. cerevisiae deletion strains, locus YLR268W, strain sec22, hits give low values 1.05 | S. cerevisiae deletion strains, locus YLR320W, strain mms22, hits give low values 1 | S. cerevisiae deletion strains, locus YLR330W, strain CHS5, hits give low values 1.01 | S. cerevisiae deletion strains, locus YLR342W, strain FKS1 (second series), hits give low values 1 | S. cerevisiae deletion strains, locus YLR342W, strain FKS1, hits give low values 1.01 | S. cerevisiae deletion strains, locus YLR357W, strain rsc2, hits give low values 0.97 | S. cerevisiae deletion strains, locus YLR370C, strain arc18, hits give low values 1.02 | S. cerevisiae deletion strains, locus YLR371W, strain rom2, hits give low values 1.02 | S. cerevisiae deletion strains, locus YLR384C, strain iki3, hits give low values 1.01 | S. cerevisiae deletion strains, locus YLR418C, strain cdc73, hits give low values 1.05 | S. cerevisiae deletion strains, locus YML016C, strain PPZ1, hits give low values 1.01 | S. cerevisiae deletion strains, locus YML032C, strain rad52, hits give low values 1.02 | S. cerevisiae deletion strains, locus YML120C, strain ndi1, hits give low values 0.999 | S. cerevisiae deletion strains, locus YML124C, strain tub3, hits give low values 1.02 | S. cerevisiae deletion strains, locus YMR058W, strain fet3, hits give low values 1 | S. cerevisiae deletion strains, locus YMR078C, strain ctf18, hits give low values 1.02 | S. cerevisiae deletion strains, locus YMR125W, strain sto1, hits give low values 1 | S. cerevisiae deletion strains, locus YMR129W, hits give low values 1.01 | S. cerevisiae deletion strains, locus YMR205C, strain PFK2, hits give low values 1 | S. cerevisiae deletion strains, locus YMR223W, strain ubp8, hits give low values 1 | S. cerevisiae deletion strains, locus YMR231W, strain pep5, hits give low values 1.02 | S. cerevisiae deletion strains, locus YMR263W, strain SAP30, hits give low values 1.02 | S. cerevisiae deletion strains, locus YMR307W, strain GAS1, hits give low values 1.03 | S. cerevisiae deletion strains, locus YNL067W, strain RPL9B, hits give low values 1.03 | S. cerevisiae deletion strains, locus YNL071W, strain lat1, hits give low values 1.02 | S. cerevisiae deletion strains, locus YNL128W, strain TEP1, hits give low values 1.01 | S. cerevisiae deletion strains, locus YNL153C, strain GIM3, hits give low values 1.02 | S. cerevisiae deletion strains, locus YNL183C, strain NPR1, hits give low values 0.97 | S. cerevisiae deletion strains, locus YNL209W, strain ssb2, hits give low values 1.04 | S. cerevisiae deletion strains, locus YNL233W, strain BNI4, hits give low values 1.01 | S. cerevisiae deletion strains, locus YNL248C, strain rpa49, hits give low values 1.03 | S. cerevisiae deletion strains, locus YNL250W, strain rad50, hits give low values 1.01 | S. cerevisiae deletion strains, locus YNL271C, strain bni1, hits give low values 1.02 | S. cerevisiae deletion strains, locus YNL298W, strain CLA4, hits give low values 1.02 | S. cerevisiae deletion strains, locus YNL307C, strain MCK1, hits give low values 1.02 | S. cerevisiae deletion strains, locus YNL322C, strain KRE1 (second series), hits give low values 1.03 | S. cerevisiae deletion strains, locus YNL322C, strain KRE1, hits give low values 1.01 | S. cerevisiae deletion strains, locus YNR049C, strain mso1, hits give low values 1.01 | S. cerevisiae deletion strains, locus YNR052C, strain pop2, hits give low values 1.02 | S. cerevisiae deletion strains, locus YOL006C, strain TOP1, hits give low values 1.07 | S. cerevisiae deletion strains, locus YOL012C, strain htz1 0.744 | S. cerevisiae deletion strains, locus YOL147C, strain pex11, hits give low values 1.02 | S. cerevisiae deletion strains, locus YOR001W, strain rrp6, hits give low values 1.01 | S. cerevisiae deletion strains, locus YOR061W, strain CKA2, hits give low values 1.01 | S. cerevisiae deletion strains, locus YOR069W, strain VPS5, hits give low values 1.01 | S. cerevisiae deletion strains, locus YOR070C, strain gyp1, hits give low values 1.02 | S. cerevisiae deletion strains, locus YOR080W, strain dia2, hits give low values 1.02 | S. cerevisiae deletion strains, locus YOR083W, strain WHI5, hits give low values 0.988 | S. cerevisiae deletion strains, locus YOR106W, strain vam3, hits give low values 1.03 | S. cerevisiae deletion strains, locus YOR136W, strain idh2, hits give low values 1.01 | S. cerevisiae deletion strains, locus YOR144C, strain elg1, hits give low values 1.02 | S. cerevisiae deletion strains, locus YOR184W, strain ser1, hits give low values 1.03 | S. cerevisiae deletion strains, locus YOR231W, strain MKK1, hits give low values 0.993 | S. cerevisiae deletion strains, locus YOR265W, strain rbl2, hits give low values 1.02 | S. cerevisiae deletion strains, locus YOR270C, strain vph1, hits give low values 1.07 | S. cerevisiae deletion strains, locus YOR290C, strain snf2, hits give low values 1.05 | S. cerevisiae deletion strains, locus YOR316C, strain cot1, hits give low values 1.02 | S. cerevisiae deletion strains, locus YPL051W, strain arl3, hits give low values 1 | S. cerevisiae deletion strains, locus YPL055C, strain LGE1, hits give low values 1.07 | S. cerevisiae deletion strains, locus YPL078C, strain atp4, hits give low values 1.03 | S. cerevisiae deletion strains, locus YPL106C, strain sse1, hits give low values 1.02 | S. cerevisiae deletion strains, locus YPL240C, strain hsp82, hits give low values 1.03 | S. cerevisiae deletion strains, locus YPL241C, strain CIN2, hits give low values 1.01 | S. cerevisiae deletion strains, locus YPL256C, strain CLN2, hits give low values 0.992 | S. cerevisiae deletion strains, locus YPR119W, strain clb2, hits give low values 1.01 | S. cerevisiae deletion strains, locus YPR141C, strain kar3, hits give low values 1.01 | S. cerevisiae deletion strains, locus YPR163C, strain tif3, hits give low values 1.02 | S. cerevisiae deletion strains, locus YPR167C, strain met16, hits give low values 1.01 | S. cerevisiae deletion strains, strain wtn01, hits give low values 1.03 | S. cerevisiae strains, strain wild type, hits give low values 1.02
